PubChem BioAssay (Tox21)
Records with an inconclusive call do not appear. Activity calls are given as the source filed them. Unless noted, calls follow the shape of the dose curve; as a rule, active = well fitted curve in the direction sought with a large enough effect in the repeat runs; inconclusive = weak or mixed curves; inactive = no such curve, though single readings can be large; an effect the other way counts as inactive or inconclusive.

What was measured:
[1] = qHTS assay to identify small molecule agonists of the peroxisome proliferator-activated receptor delta (PPARd) signaling pathway - cell viability counter screen (AID 743211); also: % is scaled to controls: 0 for no effect and ±100 for the full control effect; nearly all actives have a fitted effect of over 55% in size
Method in brief: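 Counter screen for cytotoxicity run in parallel with the PPARd reporter screen. Beta-lactamase reporter HEK293H cells exposed to compounds 17 h; ATP-based CellTiter-Glo luminescence quantified viability.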

[2] = molecular target: Peroxisome proliferator-activated receptor delta (Homo sapiens) (UniProt Q03181); test: qHTS assay to identify small molecule agonists of the peroxisome proliferator-activated receptor delta (PPARd) signaling pathway (AID 743212; calls by dose curve; also: % is scaled to controls: 0 for no effect and ±100 for the full control effect)
Method in brief: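 HEK293H PPARd-bla cells; 5 h preincubation 37 C/5% CO2; compound (DMSO) 37 C; LiveBLAzer B/G FRET substrate 2 h RT; fluorescence intensity.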

[3] = molecular target: Peroxisome proliferator-activated receptor delta (Homo sapiens) (UniProt Q03181); test: qHTS assay to identify small molecule antagonists of the peroxisome proliferator-activated receptor delta (PPARd) signaling pathway (AID 743215; active = well fitted inhibition curve with a large enough effect in the signal ratio in the repeat runs, not every such curve was filed as active; the % refers to the signal ratio;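 also: cells stimulated with agonist L165041 at 300 nM final during compound exposure; series mostly up to about 62 µM; % is scaled to controls: 0 for no effect and ±100 for the full control effect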)
Method in brief: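 Antagonist-mode beta-lactamase reporter screen: HEK293H cells with UAS-bla under PPARd control, stimulated by 300 nM L165041 (final) alongside test compound for 17 h at 37 C, then FRET fluorescence after 2 h substrate incubation.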

[4] = qHTS assay to identify small molecule agonists of the farnesoid-X-receptor (FXR) signaling pathway - cell viability counter screen (AID 743218); also: % is scaled to controls: 0 for no effect and ±100 for the full control effect; nearly all actives have a fitted effect of over 45% in size
Method in brief: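 In GeneBLAzer FXR-UAS-bla HEK 293T cells, compounds act for 16 h at 37 C. Cell viability is then scored in the reporter wells by CellTiter-Glo, 30 min at RT, luminescence.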

[5] = qHTS assay to identify small molecule agonists of the vitamin D receptor (VDR) signaling pathway - cell viability counter screen (AID 743224); also: series mostly up to about 63 µM; % is scaled to controls: 0 for no effect and ±100 for the full control effect; nearly all actives have a fitted effect of over 50% in size
Method in brief: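 VDR-bla cell line, quantitative HTS format; 16 h compound incubation (37C, 5% CO2); ATP-based CellTiter-Glo luminescence measured in the reporter assay wells.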

[6] = qHTS assay to identify small molecule antagonists of the vitamin D receptor (VDR) signaling pathway - cell viability counter screen (AID 743225); also: % is scaled to controls: 0 for no effect and ±100 for the full control effect; nearly all actives have a fitted effect of over 50% in size
Method in brief: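 HEK293T VDR-bla; cpd + 1a,25-(OH)2D3 3 nM final, 16 h 37C/5% CO2; B/G FRET substrate 2 h RT; then CellTiter-Glo 30 min RT, luminescence.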

[7] = qHTS assay to identify small molecule agonists of the NFkB signaling pathway (AID 1159509; active = well fitted curve in the direction sought with a large enough effect in the signal ratio in the repeat runs, not every such curve was filed as active; the % refers to the signal ratio; also: series mostly up to about 61 µM; % is scaled to controls: 0 for no effect and ±100 for the full control effect)
Method in brief: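 NFkB-bla ME-180 cells carry a beta-lactamase reporter under an NF-kB response element. They were plated overnight, then exposed to compounds for 5 h at 37 C. Read-out is LiveBLAzer FRET after 1.5 hr at room temperature (405 nm excitation; 460/530 nm emission).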

[8] = qHTS assay to identify small molecule agonists of the NFkB signaling pathway - cell viability counter screen (AID 1159515; calls by dose curve; also: series mostly up to about 61 µM; % is scaled to controls: 0 for no effect and ±100 for the full control effect; nearly all actives have a fitted effect of over 55% in size)
Method in brief: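 Viability in NFkB-bla ME-180 cells was measured by CellTiter-Glo luminescence, 30 min room temperature, in wells already treated 5 hr with compounds and read for reporter FRET.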

[9] = qHTS assay to identify small molecule agonists of the endoplasmic reticulum stress response signaling pathway (AID 1159516; active = well fitted activation curve with a large enough effect in the signal ratio in the repeat runs, not every such curve was filed as active; the % refers to the signal ratio; also: % is scaled to controls: 0 for no effect and ±100 for the full control effect)
Method in brief: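 ER stress element reporter (bla) in HeLa. 1,500 cells/well, overnight attachment; 5 hr compound; 2 hr RT substrate; dual-emission fluorescence.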

[10] = qHTS assay to identify small molecule antagonists of the retinoid-related orphan receptor gamma (ROR-gamma) signaling pathway - cell viability counter screen (AID 1159520); also: % is scaled to controls: 0 for no effect and ±100 for the full control effect; nearly all actives have a fitted effect of over 50% in size
Method in brief: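 Cytotoxicity was read from cellular ATP (CellTiter-Glo luminescence) after 16 hr at 37 C with 1 uM doxycycline induction. The inducer was added 2 hr after compound transfer to Tet-on ROR gamma CHO cells.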

[11] = molecular target: Nuclear receptor ROR-gamma (Homo sapiens) (UniProt P51449); test: qHTS assay to identify small molecule antagonists of the retinoid-related orphan receptor gamma (ROR-gamma) signaling pathway (AID 1159521;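 also: CHO cells with doxycycline inducible ROR-gamma driving an RORE luciferase reporter; top concentration of the series differs between compounds; % is scaled to controls: 0 for no effect and ±100 for the full control effect; nearly all actives have a fitted effect of over 50% in size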)
Method in brief: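 Cells were plated, rested 4 h at 37 C, exposed to compounds for 2 h, then given 1 uM final doxycycline hyclate to induce RORγ expression. After 16 h, ONE-Glo luminescence from the ROR response element reporter was measured.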

[12] = qHTS assay to identify small molecule agonists of the AP-1 signaling pathway - cell viability counter screen (AID 1159525; calls by dose curve; also: nearly all actives have a fitted effect of over 55% in size)
Method in brief: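 Luminescent ATP readout (Cell Titer Glo, 30 min RT), normalised to DMSO and tetra n-octyl ammonium bromide controls. Cells were ME-180 AP-1-bla in 0.5% dialyzed FBS Opti-MEM, with a 5 h, 37 °C compound exposure.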

[13] = qHTS assay to identify small molecule agonists of the AP-1 signaling pathway (AID 1159526; calls by dose curve; also: % is scaled to controls: 0 for no effect and ±100 for the full control effect)
[14] = qHTS assay to identify small molecule antagonists of the peroxisome proliferator-activated receptor delta (PPARd) signaling pathway - cell viability counter screen (AID 743213)
Method in brief: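 PPARd-bla HEK293H cells (3000/well) got compound plus 300 nM L165041 agonist for 17 h at 37 C. Viability in the same wells came from CellTiter-Glo luminescence after 30 min at room temperature.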

[15] = molecular target: Bile acid receptor (Homo sapiens) (UniProt Q96RI1); test: qHTS assay to identify small molecule antagonists of the farnesoid-X-receptor (FXR) signaling pathway (AID 743217; active = well fitted inhibition curve with a large enough effect in the signal ratio in the repeat runs, not every such curve was filed as active; the % refers to the signal ratio; also: % is scaled to controls: 0 for no effect and ±100 for the full control effect)
Method in brief: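 Beta-lactamase reporter under UAS control in HEK 293T cells; compound exposure 16 h at 37 °C in the presence of chenodeoxycholic acid (50 uM final); signal from B/G FRET substrate after 2 h at room temperature.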

[16] = molecular target: Bile acid receptor (Homo sapiens) (UniProt Q96RI1); test: qHTS assay to identify small molecule agonists of the farnesoid-X-receptor (FXR) signaling pathway (AID 743220; active = well fitted activation curve with a large enough effect in the signal ratio in the repeat runs, not every such curve was filed as active; the % refers to the signal ratio; also: % is scaled to controls: 0 for no effect and ±100 for the full control effect)
Method in brief: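 Beta-lactamase reporter under UAS control in GeneBLAzer FXR HEK 293T cells (5000/well) measured with LiveBLAzer FRET substrate after 2 h at room temperature. Compound exposure lasted 16 h at 37C.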

[17] = qHTS assay to identify small molecule antagonists of the farnesoid-X-receptor (FXR) signaling pathway - cell viability counter screen (AID 743221; active = well fitted cell-killing curve with a large enough effect in the repeat runs, not every such curve was filed as active)
Method in brief: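 Multiplexed counter screen: viability of FXR-bla HEK 293T cells under agonist stimulation by chenodeoxycholic acid (50 uM, final) and test compound for 16 h at 37 C, measured by CellTiter-Glo luminescence in the reporter wells.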

[18] = molecular target: Vitamin D3 receptor (Homo sapiens) (UniProt P11473); test: qHTS assay to identify small molecule agonists of the vitamin D receptor (VDR) signaling pathway (AID 743222; calls by dose curve; also: % is scaled to controls: 0 for no effect and ±100 for the full control effect)
Method in brief: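 Agonist activity measured in VDR-bla reporter cells. Exposure 16 h, 37C, 5% CO2; detection by B/G FRET substrate, 2 h RT.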

[19] = molecular target: Vitamin D3 receptor (Homo sapiens) (UniProt P11473); test: qHTS assay to identify small molecule antagonists of the vitamin D receptor (VDR) signaling pathway (AID 743223; active = well fitted inhibition curve with a large enough effect in the signal ratio in the repeat runs, not every such curve was filed as active; the % refers to the signal ratio; also: % is scaled to controls: 0 for no effect and ±100 for the full control effect)
Method in brief: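 Cells carrying a VDR-driven beta-lactamase reporter (VDR-bla) were co-treated with compound and 3 nM final 1alpha,25-dihydroxyvitamin D3 for 16 h at 37C; reporter activity was measured as FRET substrate fluorescence after 2 h at room temperature.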

[20] = qHTS assay to identify small molecule agonists of the endoplasmic reticulum stress response signaling pathway - cell viability counter screen (AID 1159517; calls by dose curve)
Method in brief: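 HeLa cells carrying an ESRE-driven beta-lactamase reporter receive compound for 5 hr at 37 C. Cell viability is then gauged with CellTiter-Glo by luminescence, 30 min at room temperature.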

Sequence of Vitamin D3 receptor (Homo sapiens) (P11473 whole entry, looked up): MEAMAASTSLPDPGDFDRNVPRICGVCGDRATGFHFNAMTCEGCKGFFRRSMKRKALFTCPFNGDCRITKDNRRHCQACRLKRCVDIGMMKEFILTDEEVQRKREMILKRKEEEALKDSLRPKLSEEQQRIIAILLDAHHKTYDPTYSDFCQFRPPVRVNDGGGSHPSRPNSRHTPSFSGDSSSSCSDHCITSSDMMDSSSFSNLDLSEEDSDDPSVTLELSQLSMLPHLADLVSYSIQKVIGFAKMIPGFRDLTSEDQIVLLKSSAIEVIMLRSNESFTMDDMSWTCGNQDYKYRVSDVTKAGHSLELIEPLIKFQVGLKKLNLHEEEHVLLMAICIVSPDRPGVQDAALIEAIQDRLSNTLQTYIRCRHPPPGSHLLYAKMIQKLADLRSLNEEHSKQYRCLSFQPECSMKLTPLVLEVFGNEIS
Sequence of Peroxisome proliferator-activated receptor delta (Homo sapiens) (Q03181 whole entry, looked up): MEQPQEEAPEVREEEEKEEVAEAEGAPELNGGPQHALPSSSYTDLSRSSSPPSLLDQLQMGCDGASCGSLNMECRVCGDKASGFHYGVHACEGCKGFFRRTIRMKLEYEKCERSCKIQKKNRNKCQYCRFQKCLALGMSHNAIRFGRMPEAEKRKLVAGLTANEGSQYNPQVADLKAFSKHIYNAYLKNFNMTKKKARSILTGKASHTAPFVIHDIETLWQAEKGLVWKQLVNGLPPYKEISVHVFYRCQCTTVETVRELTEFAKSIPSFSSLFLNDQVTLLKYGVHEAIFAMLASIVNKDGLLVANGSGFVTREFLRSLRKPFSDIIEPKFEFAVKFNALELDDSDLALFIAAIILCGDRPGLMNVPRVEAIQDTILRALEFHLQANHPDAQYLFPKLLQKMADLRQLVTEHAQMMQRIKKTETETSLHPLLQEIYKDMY
Sequence of Bile acid receptor (Homo sapiens) (Q96RI1 whole entry, looked up): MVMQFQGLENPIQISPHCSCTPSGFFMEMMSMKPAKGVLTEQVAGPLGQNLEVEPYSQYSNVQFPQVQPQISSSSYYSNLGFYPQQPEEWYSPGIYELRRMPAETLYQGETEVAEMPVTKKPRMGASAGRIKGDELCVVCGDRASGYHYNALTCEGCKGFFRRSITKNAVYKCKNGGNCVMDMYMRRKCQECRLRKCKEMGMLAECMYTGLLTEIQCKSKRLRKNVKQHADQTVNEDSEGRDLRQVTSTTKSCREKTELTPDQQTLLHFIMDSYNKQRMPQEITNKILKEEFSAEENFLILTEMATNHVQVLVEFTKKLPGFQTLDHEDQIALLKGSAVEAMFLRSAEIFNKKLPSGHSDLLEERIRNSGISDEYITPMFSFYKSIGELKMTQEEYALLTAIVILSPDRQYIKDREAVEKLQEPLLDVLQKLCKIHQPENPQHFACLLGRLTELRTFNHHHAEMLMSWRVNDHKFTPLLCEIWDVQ

CCOC(CN1CCN(CC(C)C(=O)c2ccccc2)CC1)c1ccccc1 (stereo not given)
inactive: outcome [1] | outcome [2] | outcome [3] | outcome [4] | outcome [5] | outcome [6] | outcome [7] | outcome [8] | outcome [9] | activity, negative = cytotoxicity [10] -1.7% [at 19 µM] | activity change, negative = inhibition [11] -4.62% [at 19 µM] | viability change, negative = cytotoxic [12] 14.4% [at 15.8 µM] | activation [13] 5.61% [at 15.8 µM]

O=C(Cn1ccnc1[N+](=O)[O-])NCc1ccccc1
inactive: outcome [1] | outcome [2] | outcome [14] | outcome [3] | outcome [15] | outcome [4] | outcome [16] | outcome [17] | outcome [5] | outcome [7] | outcome [8] | outcome [9] | outcome [10] | outcome [11] | outcome [12] | outcome [13]

CO/N=C(/C(=O)N[C@@H]1C(=O)N2C(C(=O)[O-])=C(C[n+]3ccn4ncccc43)CS[C@H]12)c1nsc(N)n1
inactive: outcome [1] | outcome [2] | outcome [14] | outcome [3] | outcome [4] | outcome [17] | outcome [6] | outcome [7] | outcome [8] | outcome [9] | outcome [11] | outcome [12] | outcome [13]

O=C(Cl)c1ccccc1[N+](=O)[O-]
inactive: outcome [1] | outcome [4] | outcome [17] | outcome [5] | outcome [6] | outcome [7] | outcome [8] | outcome [9] | outcome [10] | outcome [11] | outcome [12] | outcome [13]

Cn1nnc2c(C(N)=O)ncn2c1=O
inactive: outcome [1] | outcome [2] | outcome [3] | outcome [15] | outcome [16] | outcome [17] | outcome [18] | outcome [19] | outcome [5] | outcome [6] | outcome [7] | outcome [8] | outcome [9] | outcome [10] | outcome [11] | outcome [12] | outcome [13]

CC(=O)O[C@@H]1CC2CCC1(C)C2(C)C (stereo not given in full)
inactive: outcome [1] | outcome [14] | outcome [15] | outcome [4] | outcome [16] | outcome [18] | outcome [19] | outcome [5] | outcome [6] | outcome [7] | outcome [8] | outcome [9] | outcome [10] | outcome [11] | outcome [12] | outcome [13]

CCC(C)OC(C)CC (stereo not given)
inactive: outcome [1] | outcome [2] | outcome [3] | outcome [4] | outcome [17] | outcome [18] | outcome [5] | outcome [6] | outcome [7] | outcome [8] | outcome [9] | outcome [10] | outcome [11] | outcome [12] | outcome [13]

CCCC(=O)OCCC(C)CCC=C(C)C (stereo not given)
inactive: outcome [1] | outcome [2] | outcome [14] | outcome [3] | outcome [4] | outcome [17] | outcome [5] | outcome [7] | outcome [8] | outcome [9] | outcome [10] | outcome [11] | outcome [12] | outcome [13]

CCCc1ccc(O)cc1
inactive: outcome [1] | outcome [2] | outcome [14] | outcome [3] | outcome [15] | outcome [4] | outcome [16] | outcome [17] | outcome [18] | outcome [19] | outcome [6] | outcome [7] | outcome [8] | outcome [9] | outcome [10] | outcome [11] | outcome [12] | outcome [13]

Cc1c(Cl)cccc1Cl
inactive: outcome [1] | outcome [4] | outcome [17] | outcome [18] | outcome [5] | outcome [6] | outcome [7] | outcome [8] | outcome [9] | outcome [20] | outcome [11] | outcome [12] | outcome [13]

CCCCOC(=O)C(C)O (stereo not given)
inactive: outcome [1] | outcome [2] | outcome [14] | outcome [3] | outcome [15] | outcome [4] | outcome [16] | outcome [17] | outcome [18] | outcome [5] | outcome [6] | outcome [8] | outcome [9] | outcome [20] | outcome [10] | outcome [11] | outcome [12] | outcome [13]

O=C1c2ccccc2C(=O)c2cc(Cl)ccc21
inactive: activity change, negative = cytotoxicity [1] -0.0176% [at 5.95 µM] | activation [2] -1.6% [at 5.95 µM] | viability change, negative = cytotoxic [14] 3.97% [at 6.26 µM] | ratio activity, negative = inhibition [3] 5.48% [at 6.26 µM] | activity change, negative = inhibition [15] -1.25% [at 5.95 µM] | viability change, negative = cytotoxic [4] -3.87% [at 5.95 µM] | activation [16] 0.306% [at 5.95 µM] | activity change, negative = cytotoxicity [17] -3.54% [at 5.95 µM] | activation [18] -5.27% [at 6.01 µM] | activity change, negative = cytotoxicity [5] -4.49% [at 5.95 µM] | viability change, negative = cytotoxic [6] -4.02% [at 6.95 µM] | activity, negative = cytotoxic [8] 13.9% [at 6.95 µM] | activation [9] 0.175% [at 6.95 µM] | activity change, negative = cytotoxicity [20] 0.196% [at 6.95 µM] | activity, negative = cytotoxicity [10] 5.88% [at 8.39 µM] | activity change, negative = inhibition [11] 38.6% [at 8.39 µM] | viability change, negative = cytotoxic [12] 1.45% [at 6.97 µM] | activation [13] -9.9% [at 6.97 µM]

C=CCSSCCC
inactive: outcome [1] | outcome [2] | outcome [3] | outcome [4] | outcome [17] | outcome [18] | outcome [5] | outcome [6] | outcome [7] | outcome [8] | outcome [9] | outcome [10] | outcome [11] | outcome [12] | outcome [13]

CC(=O)c1cc(C)oc1C
inactive: outcome [1] | outcome [2] | outcome [3] | outcome [4] | outcome [17] | outcome [18] | outcome [5] | outcome [6] | outcome [7] | outcome [8] | outcome [9] | outcome [10] | outcome [11] | outcome [12] | outcome [13]

C[C@H]1[C@@H](c2ccccc2)NC(=O)N1C
inactive: outcome [1] | outcome [2] | outcome [14] | outcome [3] | outcome [15] | outcome [4] | outcome [16] | outcome [17] | outcome [18] | outcome [5] | outcome [6] | outcome [7] | outcome [8] | outcome [9] | outcome [10] | outcome [11] | outcome [12] | outcome [13]

C=C(C)[C@@H]1CC=C(C)CC1
inactive: outcome [1] | outcome [17] | outcome [5] | outcome [6] | outcome [8] | outcome [9] | outcome [20] | outcome [10] | outcome [12] | outcome [13]

Cc1c(C(=O)c2c[nH]n(C)c2=O)ccc(S(C)(=O)=O)c1C1=NOCC1
inactive: outcome [1] | outcome [2] | outcome [4] | outcome [17] | outcome [18] | outcome [5] | outcome [6] | outcome [8] | outcome [9] | outcome [20] | outcome [10] | outcome [11] | outcome [12] | outcome [13]
